# Data reported in paper PMC9911399, “Two distinct binding modes provide the RNA-binding protein RbFox with extraordinary sequence specificity”.
# Substitutions are numbered along the chain they refer to; changes in the protein carry UniProt numbers. The full ranking holds about 16,000 sequences; the median of “ka relative to ugcaugu” is about 0.0091, and the highest 2% start at about 0.032. The list comes from a sample in which the highest values are over-represented; it also holds similar and randomly drawn sequences.
# T1: RBFOX1 RRM (Homo sapiens, UniProt Q9NWB1 109-208)
# T1 sequence: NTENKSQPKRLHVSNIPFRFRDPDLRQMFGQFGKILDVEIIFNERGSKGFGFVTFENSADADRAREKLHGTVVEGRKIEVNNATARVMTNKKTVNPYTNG
# B1: UUUCUUU (DNA:RNA)
# RNA: GGGAGACCGGAAUUCAGAUUGUCCUUUCUUUUUAAAUCCCGUCGUAGCCACCA
# DNA 1: CAATCTGAATTCCGGTCTCCC
# DNA 2: TGGTGGCTACGACGGGATT
# B2: UUGUCUG (DNA:RNA)
# RNA: B1 RNA with U27G, C28U, U29C, U31G
# DNA 1: CAATCTGAATTCCGGTCTCCC
# DNA 2: TGGTGGCTACGACGGGATT
# B3: GACUUAC (DNA:RNA)
# RNA: B1 RNA with U25G, U26A, U27C, C28U, U30A, U31C
# DNA 1: CAATCTGAATTCCGGTCTCCC
# DNA 2: TGGTGGCTACGACGGGATT
# B4: AGCGCCC (DNA:RNA)
# RNA: GGGAGACCGGAAUUCAGAUUGUCCAGCGCCCUUAAAUCCCGUCGUAGCCACCA
# DNA 1: CAATCTGAATTCCGGTCTCCC
# DNA 2: TGGTGGCTACGACGGGATT
# B5: GAUUAAA (DNA:RNA)
# RNA: B1 RNA with U25G, U26A, C28U, U29A, U30A, U31A
# DNA 1: CAATCTGAATTCCGGTCTCCC
# DNA 2: TGGTGGCTACGACGGGATT
# B6: CAAACAU (DNA:RNA)
# RNA: B4 RNA with A25C, G26A, C27A, G28A, C30A, C31U
# DNA 1: CAATCTGAATTCCGGTCTCCC
# DNA 2: TGGTGGCTACGACGGGATT
# B7: UAGGGUA (DNA:RNA)
# RNA: B1 RNA with U26A, U27G, C28G, U29G, U31A
# DNA 1: CAATCTGAATTCCGGTCTCCC
# DNA 2: TGGTGGCTACGACGGGATT
# B8: CGGCUCA (DNA:RNA)
# RNA: B4 RNA with A25C, C27G, G28C, C29U, C31A
# DNA 1: CAATCTGAATTCCGGTCTCCC
# DNA 2: TGGTGGCTACGACGGGATT
# B9: AUGGGUC (DNA:RNA)
# RNA: B4 RNA with G26U, C27G, C29G, C30U
# DNA 1: CAATCTGAATTCCGGTCTCCC
# DNA 2: TGGTGGCTACGACGGGATT
# B10: ACGAACG (DNA:RNA)
# RNA: B4 RNA with G26C, C27G, G28A, C29A, C31G
# DNA 1: CAATCTGAATTCCGGTCTCCC
# DNA 2: TGGTGGCTACGACGGGATT
# B11: GAGUUAU (DNA:RNA)
# RNA: B1 RNA with U25G, U26A, U27G, C28U, U30A
# DNA 1: CAATCTGAATTCCGGTCTCCC
# DNA 2: TGGTGGCTACGACGGGATT
# B12: CUGCUAG (DNA:RNA)
# RNA: B1 RNA with U25C, U27G, U30A, U31G
# DNA 1: CAATCTGAATTCCGGTCTCCC
# DNA 2: TGGTGGCTACGACGGGATT
# B13: UUGAUGC (DNA:RNA)
# RNA: B1 RNA with U27G, C28A, U30G, U31C
# DNA 1: CAATCTGAATTCCGGTCTCCC
# DNA 2: TGGTGGCTACGACGGGATT
# B14: UUGCUGC (DNA:RNA)
# RNA: B1 RNA with U27G, U30G, U31C
# DNA 1: CAATCTGAATTCCGGTCTCCC
# DNA 2: TGGTGGCTACGACGGGATT
# B15: CUAGUUG (DNA:RNA)
# RNA: B1 RNA with U25C, U27A, C28G, U31G
# DNA 1: CAATCTGAATTCCGGTCTCCC
# DNA 2: TGGTGGCTACGACGGGATT
# B16: UGCUUGC (DNA:RNA)
# RNA: B4 RNA with A25U, G28U, C29U, C30G
# DNA 1: CAATCTGAATTCCGGTCTCCC
# DNA 2: TGGTGGCTACGACGGGATT
# B17: UGCUUGA (DNA:RNA)
# RNA: B4 RNA with A25U, G28U, C29U, C30G, C31A
# DNA 1: CAATCTGAATTCCGGTCTCCC
# DNA 2: TGGTGGCTACGACGGGATT
# B18: UGAUUGC (DNA:RNA)
# RNA: B4 RNA with A25U, C27A, G28U, C29U, C30G
# DNA 1: CAATCTGAATTCCGGTCTCCC
# DNA 2: TGGTGGCTACGACGGGATT
# B19: UGCUAGU (DNA:RNA)
# RNA: B4 RNA with A25U, G28U, C29A, C30G, C31U
# DNA 1: CAATCTGAATTCCGGTCTCCC
# DNA 2: TGGTGGCTACGACGGGATT
# B20: UGCUUAA (DNA:RNA)
# RNA: B4 RNA with A25U, G28U, C29U, C30A, C31A
# DNA 1: CAATCTGAATTCCGGTCTCCC
# DNA 2: TGGTGGCTACGACGGGATT
# B21: UAACAUU (DNA:RNA)
# RNA: B1 RNA with U26A, U27A, U29A
# DNA 1: CAATCTGAATTCCGGTCTCCC
# DNA 2: TGGTGGCTACGACGGGATT
# B22: UACAGUC (DNA:RNA)
# RNA: B4 RNA with A25U, G26A, G28A, C29G, C30U
# DNA 1: CAATCTGAATTCCGGTCTCCC
# DNA 2: TGGTGGCTACGACGGGATT
# B23: AGCAGAA (DNA:RNA)
# RNA: B4 RNA with G28A, C29G, C30A, C31A
# DNA 1: CAATCTGAATTCCGGTCTCCC
# DNA 2: TGGTGGCTACGACGGGATT
# B24: GCAUGGA (DNA:RNA)
# RNA: GGGAGACCGGAAUUCAGAUUGUCCGCAUGGAUUAAAUCCCGUCGUAGCCACCA
# DNA 1: CAATCTGAATTCCGGTCTCCC
# DNA 2: TGGTGGCTACGACGGGATT
# B25: GGAUGGA (DNA:RNA)
# RNA: B24 RNA with C26G
# DNA 1: CAATCTGAATTCCGGTCTCCC
# DNA 2: TGGTGGCTACGACGGGATT
# B26: GUCAUGA (DNA:RNA)
# RNA: B24 RNA with C26U, A27C, U28A, G29U
# DNA 1: CAATCTGAATTCCGGTCTCCC
# DNA 2: TGGTGGCTACGACGGGATT
# B27: GGCAUGA (DNA:RNA)
# RNA: B24 RNA with C26G, A27C, U28A, G29U
# DNA 1: CAATCTGAATTCCGGTCTCCC
# DNA 2: TGGTGGCTACGACGGGATT
# B28: GCAUGAU (DNA:RNA)
# RNA: B24 RNA with G30A, A31U
# DNA 1: CAATCTGAATTCCGGTCTCCC
# DNA 2: TGGTGGCTACGACGGGATT
# B29: GCAUAAU (DNA:RNA)
# RNA: B24 RNA with G29A, G30A, A31U
# DNA 1: CAATCTGAATTCCGGTCTCCC
# DNA 2: TGGTGGCTACGACGGGATT
# B30: GUAUGAC (DNA:RNA)
# RNA: B24 RNA with C26U, G30A, A31C
# DNA 1: CAATCTGAATTCCGGTCTCCC
# DNA 2: TGGTGGCTACGACGGGATT
# B31: GGCAUAA (DNA:RNA)
# RNA: B4 RNA with A25G, G28A, C29U, C30A, C31A
# DNA 1: CAATCTGAATTCCGGTCTCCC
# DNA 2: TGGTGGCTACGACGGGATT
# B32: GGAUGAC (DNA:RNA)
# RNA: B24 RNA with C26G, G30A, A31C
# DNA 1: CAATCTGAATTCCGGTCTCCC
# DNA 2: TGGTGGCTACGACGGGATT
# B33: GCAUUCA (DNA:RNA)
# RNA: B24 RNA with G29U, G30C
# DNA 1: CAATCTGAATTCCGGTCTCCC
# DNA 2: TGGTGGCTACGACGGGATT
# B34: GCAUUUU (DNA:RNA)
# RNA: B24 RNA with G29U, G30U, A31U
# DNA 1: CAATCTGAATTCCGGTCTCCC
# DNA 2: TGGTGGCTACGACGGGATT
# B35: GCAUGAC (DNA:RNA)
# RNA: B24 RNA with G30A, A31C
# DNA 1: CAATCTGAATTCCGGTCTCCC
# DNA 2: TGGTGGCTACGACGGGATT
# Biological target: T1, RBFOX1 RRM
# Assay: EMSA; HiTS-Eq, 1 nM pool, 10 min; buffer printed only for the single-RNA assays: 10 mM Tris pH 7.5, 150 mM NaCl, 3.4 mM EDTA, 0.001% NP-40, 30 C
# Settings: tags: His6 N-terminal (pET28a); label: 5' 32P
# Outline: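 Purified wild-type or mutant RbFox RRM at increasing concentrations was equilibrated with 1 nM of 5′-radiolabelled RNA carrying 7 randomized nucleotides for 10 min in 50 µL. Unbound RNA was separated by 8% native PAGE and sequenced. Relative association constants came from read-count changes of each RNA species compared with the control reaction, normalised to the cognate motif.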
row,Binder,binding signal
1,B1,0.0113 KA relative to UGCAUGU
2,B2,0.0312 KA relative to UGCAUGU
3,B3,0.00749 KA relative to UGCAUGU
4,B4,0.00884 KA relative to UGCAUGU
5,B5,0.00427 KA relative to UGCAUGU
6,B6,0.000358 KA relative to UGCAUGU
7,B7,0.0162 KA relative to UGCAUGU
8,B8,0.00697 KA relative to UGCAUGU
9,B9,0.0197 KA relative to UGCAUGU
10,B10,0.0126 KA relative to UGCAUGU
11,B11,0.00747 KA relative to UGCAUGU
12,B12,0.0317 KA relative to UGCAUGU
13,B13,0.0187 KA relative to UGCAUGU
14,B14,0.0167 KA relative to UGCAUGU
15,B15,0.0137 KA relative to UGCAUGU
16,B16,0.088 KA relative to UGCAUGU
17,B17,0.0378 KA relative to UGCAUGU
18,B18,0.0265 KA relative to UGCAUGU

row,Binder,binding signal
1,B19,0.0309 KA relative to UGCAUGU
2,B20,0.0138 KA relative to UGCAUGU
3,B21,0.00574 KA relative to UGCAUGU
4,B22,0.00675 KA relative to UGCAUGU
5,B23,0.00732 KA relative to UGCAUGU
6,B24,0.0333 KA relative to UGCAUGU
7,B25,0.0107 KA relative to UGCAUGU
8,B26,0.0126 KA relative to UGCAUGU
9,B27,0.156 KA relative to UGCAUGU
10,B28,0.626 KA relative to UGCAUGU
11,B29,0.00163 KA relative to UGCAUGU
12,B30,0.0127 KA relative to UGCAUGU
13,B31,0.00272 KA relative to UGCAUGU
14,B32,0.015 KA relative to UGCAUGU
15,B33,0.00789 KA relative to UGCAUGU
16,B34,0.0088 KA relative to UGCAUGU
17,B35,0.599 KA relative to UGCAUGU
